Drawing on PubChem BioAssay (NCI), this text covers growth for eight compounds.

Molecules are shown by their SMILES. This is part of a sample that, as a whole, favours compounds with a hit. Of some 83,000 tested, about 20% had one in any assay.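 Treatment: one concentration, 48 hours, 96-well format. Scoring: percent growth, with anything below 10 considered active.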 A number with no mark means an inactive call. Calls of active or inactive are those of the source.

Common to all, as to assay: NCI-60 one-dose screen, 48 h (100 = growth as untreated, 0 = no growth, -100 = all killed)
Common to all, as to conditions: 10 µM unless noted

For assay [1], the system named is NCI-H23 lung.
Assay [2] concerns NCI-H226 lung.
Assay [3] has as its system NCI-H322M lung.
Assay [4] has as its system HOP-62 NSCLC.
In assay [5] the test system is NCI-H460 lung.
In assay [6] the test system is HOP-92 NSCLC.
Assay [7] relates to NCI-H522 lung.
In assay [8] the test system is A549/ATCC NSCLC.
The test system of assay [9] is 786-0 renal.
Assay [10] deals with COLO 205 colon.
The subject of assay [11] is DU-145 prostate.
The test system of assay [12] is K-562 leukemia.
The test system of assay [13] is MDA-MB-231 breast.
In assay [14] the test system is RXF 393 renal.
The test system of assay [15] is SF-268 CNS.
Assay [16] deals with SF-295 CNS.
In assay [17] the test system is SF-539 CNS.
The test system of assay [18] is M14 melanoma.
For assay [19], the system named is MALME-3M melanoma.

As to `COc1cnc2c(c1)C(=O)c1c-2n(CCCNC2=NCCS2)c(=O)c2cc(Cl)ccc12`, the growth in assay [1] is -52.4% (active); in assay [2], 46.9%; in assay [3], -43.9% (active); in [4], -78.9% (active); in [5], -80.3% (active); in [6] it was 77.6%. Moreover, the growth in [7] is -64.7% (active); in assay [8], -89.6% (active); in assay [9] it was -96.7% (active); in assay [10], -74.3% (active); in assay [11] it was -76.7% (active); in [12], -58.3% (active). Besides, the growth in assay [13] was -70.7% (active); in [14] it was 39%; in [15] it was -49.4% (active); in assay [16], -93.5% (active); in [17] it was -84.4% (active); in [18] it was -70.3% (active).
Take `O=C(NCCO)Nc1ccc(-c2nc(N3CCOCC3)c3cccn3n2)cc1`: the growth in [1] was 18.2%; in [2], 6.97% (active); in [3] it was 18%; in [4] it was -0.0166% (active); in assay [5], 8.21% (active); in [6], -21.4% (active). The growth in assay [7] was 10.1%; in assay [8], 2.7% (active); in [9], -5.56% (active); in [10], -7.82% (active); in assay [11], 11.4%; in [12], 34.4%. The growth in [13] is 4.2% (active); in assay [14], -33.9% (active); in assay [15], 11.1%; in assay [16], -23.3% (active); in assay [17], 0.904% (active); in assay [18], 6.09% (active).
For the compound `N#Cc1c(-c2ccc(C(F)(F)F)cc2)cc(NCC2CCS(=O)(=O)CC2)n2c1nc1ccccc12`, the growth in assay [1] was 88.8%; in [2], 93.7%; in assay [3] it was 100%; in assay [4], 86.4%; in [5] it was 96.8%; in [6] it was 80.9%. The growth in [7] is 64.5%; in assay [8], 77%; in assay [9], 84.6%; in [10] it was 96.6%; in assay [11], 106%; in [12], 90%. For the same compound, the growth is 56.2% in assay [13]; 72.6% in assay [14]; 82.4% in assay [15]; 88.2% in assay [16]; 82% in assay [17]; 99.2% in [18].
Take `O=C(NO)c1ccc(Cn2c(=O)n(-c3ccccc3F)c(=O)c3ccccc32)cc1`: the growth in [1] is -40.4% (active); in [2], 17.6%; in [3], 26.2%; in assay [4] it was 8.43% (active); in assay [5], 19%; in assay [6] it was 23.2%. The growth in [7] was -60.3% (active); in [8], 5.07% (active); in [9], 33.3%; in assay [10] it was -58.3% (active); in assay [11], 6.2% (active); in [12], 1.13% (active). The growth in [13] is 21.3%; in assay [14], -44.8% (active); in [15], 1.99% (active); in assay [16], -44.3% (active); in assay [17], -12.8% (active); in assay [18], -22.6% (active).
Take `N#CC1(C#N)C(c2cccs2)NC(c2cccs2)C1(C#N)C#N` (centres undefined): the growth in [1] was 95%; in assay [2], 102%; in assay [3], 98%; in assay [4], 95%; in [5] it was 110%; in assay [6], 113%. Besides, the growth in assay [7] was 95.9%; in assay [8] it was 100%; in [9], 101%; in assay [10], 106%; in assay [11], 102%; in [12] it was 95.8%. The growth in assay [19] was 99.2%; in [13], 104%; in [15], 98.1%; in assay [16], 95.6%; in [17] it was 97.6%; in assay [18], 102%.
On to `Fc1ccc(NCc2cn(-c3ccccc3)nc2-c2ccc(OCc3ccccc3)cc2)cc1Cl`, for which the growth in assay [1] is 82%; in assay [2], 102%; in assay [3] it was 105%; in assay [4], 76.6%; in assay [5] it was 110%; in assay [6], 91.2%. Moreover, the growth in [7] was 58.5%; in [8], 83.3%; in assay [9], 88.7%; in assay [10] it was 100%; in assay [11] it was 107%; in assay [12], 89.8%. Further, the growth in assay [13] was 72.7%; in [14], 112%; in assay [15], 92.2%; in assay [16], 87%; in [17], 93.3%; in [18], 88.1%.
As to `Cc1sc2c(c1C)c(=O)nc1c(-c3nc4ccccc4s3)n[nH]n12`, the growth is 88.7% in assay [1]; 87.4% in assay [2]; 96.2% in [3]; 90.1% in assay [4]; 96.7% in [5]; 88.7% in assay [6]. For the same compound, the growth in assay [7] is 90.8%; in [8], 97.2%; in assay [9], 105%; in [10], 103%; in assay [11] it was 106%; in [12] it was 94%. Besides, the growth in [19] was 97.1%; in assay [13], 87.6%; in assay [15], 96.1%; in [16] it was 92.3%; in assay [17], 96.5%; in [18], 98.6%.
Turning to `COC(=O)[C@]12CC[C@@H](C)[C@H](C)[C@@H]1C1=CC[C@@H]3[C@@]4(C)C[C@@H](OC(=O)/C=C/c5ccccc5)[C@H](O)[C@@](C)(CO)[C@@H]4[C@H](O)C[C@@]3(C)[C@]1(C)CC2`, the growth is 4.71% (active) in assay [1]; 0.734% (active) in assay [2]; 37.9% in assay [3]; 11.6% in [4]; -39.6% (active) in assay [5]; -3.66% (active) in assay [6]. In addition, the growth in [7] is -59.6% (active); in [8] it was 5.1% (active); in assay [9], -29% (active); in [10], -58.6% (active); in assay [11], 9.11% (active); in assay [12], 1.96% (active). Besides, the growth in assay [19] is 3.65% (active); in assay [13], -72.7% (active); in [15], 17.4%; in assay [16] it was -16.4% (active); in [17], -49.1% (active); in assay [18] it was 16%.
